The panel holds about 83,000 compounds, 20% with a hit somewhere; the sample as a whole holds those more often.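 Testing used 96-well plates and a 48-hour single-concentration exposure. Example: -40 means 40% of the starting cells died.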 A number with no mark means an inactive call. Activity calls are given as the source filed them. The calls were made as follows: active = growth percent below 10; inactive = the rest.

Results on 35 molecules are retold here after PubChem BioAssay (NCI).

What all share (assay): NCI-60 one-dose screen, 48 h (100 = growth as untreated, 0 = no growth, -100 = all killed)
Holding throughout (conditions): 10 µM unless noted

Assay [1] has as its system T-47D breast.
For assay [2], the system named is BT-549 breast.
Assay [3] relates to MDA-MB-435 melanoma.
For assay [4], the system named is SW-620 colon.
Assay [5] has as its system HCT-116 colon.
The test system of assay [6] is HCC-2998 colon.
In assay [7] the test system is KM12 colon.
In assay [8] the test system is MCF7 breast.

Regarding `CCCCn1c(=O)[nH]c(N)c([C@@H]2c3c([nH]c(=O)n(CCCC)c3=O)Oc3ccc4ccccc4c32)c1=O`, the growth in assay [1] is 81.1%; in assay [2], 46.9%; in assay [3], 5.95% (active); in assay [4], -67.9% (active); in assay [5] it was -26.3% (active); in assay [6], 83.3%. Besides, the growth in assay [7] is -44.1% (active).

Consider `Nc1nc2ccccc2c2c(=O)c3cccc(Cl)c3sc12`, for which the growth in assay [1] was 38.7%; in assay [2], 99.2%; in assay [3], 96.9%; in assay [4] it was 89%; in assay [5] it was 64.8%; in assay [6] it was 63%.

As for `Cc1cn(-c2cc(NC(=O)c3cccc(C#Cc4cccc5[nH]nc(N)c45)c3)cc(C(F)(F)F)c2)cn1`, the growth in assay [1] is 39.2%; in assay [2], 30.3%; in assay [3], 36.1%; in assay [4], 44.1%; in assay [5] it was 23.5%; in assay [6] it was 39.1%. Also, the growth in assay [7] was 20.6%.

For the molecule `COc1cccc(/C=C2\COc3ccc(O)c(O)c3C2=O)c1`, the growth in assay [1] is -0.573% (active); in assay [2], 15.6%; in assay [3], -3.44% (active); in assay [4] it was 1.94% (active); in assay [5] it was -7.55% (active); in assay [6], 19.8%. Further, in assay [7], the growth is -13.7% (active).

Consider `CN(C)CC(C)(C)C(=O)/C=C/c1ccccc1`, for which the growth in assay [1] was -30.8% [25 µM] (active); in assay [2] it was -65% [25 µM] (active); in assay [3], -35.9% [25 µM] (active); in assay [4] it was -59.1% [25 µM] (active); in assay [8] it was -13.6% [25 µM] (active); in assay [5], -87.1% [25 µM] (active). For the same molecule, in assay [7], the growth is -22.8% [25 µM] (active).

For the molecule `O=C(COc1ccc(-c2nc3cc(Cl)c(Cl)cc3[nH]2)cc1)N=Nc1c(O)[nH]c2ccc(Cl)cc12`, the growth was 56.8% in assay [1]; 76.7% in assay [2]; 83.5% in assay [3]; 56.1% in assay [4]; 54.4% in assay [5]; 95.1% in assay [6]. In addition, the growth in assay [7] was 64.5%.

`O=C(CSc1nnc(-c2cnccn2)n1-c1ccccc1)c1ccc(Cl)cc1`: the growth in assay [1] was 85.9%; in assay [2], 91.6%; in assay [3], 106%; in assay [4] it was 106%; in assay [5] it was 95.4%; in assay [6] it was 108%. The growth in assay [7] is 94.8%.

Turning to `CC(=O)Oc1ccc(/C(=C(\C)c2ccc(Cl)cc2)c2ccc(OCCN3CCCCC3)cc2)cc1`, the growth in assay [1] is 29.8%; in assay [2] it was 73.5%; in assay [3], -5.9% (active); in assay [4], 66.7%; in assay [8], 3.38% (active); in assay [5] it was 32.4%. Besides, the growth in assay [7] was 24%.

On to `OCCn1cc(-c2nc(-c3c[nH]c4ncccc34)cs2)c2ccccc21`, for which the growth in assay [1] is 37.3%; in assay [2] it was 76%; in assay [3], 52.1%; in assay [4], 91.5%; in assay [5], 85.2%; in assay [6], 52%. Besides, the growth in assay [7] was 48%.

Take `OB1OCc2cc(/C=C/c3cccc(C(F)(F)F)c3)ccc21`: the growth was 20.4% in assay [1]; 8.09% (active) in assay [2]; 20.8% in assay [3]; 15.5% in assay [4]; 0.518% (active) in assay [5]; 32.5% in assay [6]. In addition, the growth in assay [7] was 14.6%.

In the case of `N#Cc1c(-c2ccc(Cl)cc2)nc(NN2C(=O)c3ccccc3C2=O)nc1N1CCOCC1`, the growth was 94.7% in assay [1]; 112% in assay [2]; 106% in assay [3]; 98.8% in assay [4]; 99.5% in assay [5]; 111% in assay [6]. Moreover, in assay [7], the growth is 107%.

Take `COc1ccc2c(c1)N(CCO)C1=C(C(=O)OC1)C2c1cccc(F)c1` (stereo unspecified): the growth is 56.7% in assay [1]; 50% in assay [2]; -40.6% (active) in assay [3]; 26.9% in assay [4]; 4.87% (active) in assay [5]; 4.78% (active) in assay [6]. The growth in assay [7] was 15.5%.

Consider `Nc1c(C(=O)Nc2ccccc2C(F)(F)F)sc2nc3c(cc12)CCC3`, for which the growth was 67.4% in assay [1]; 115% in assay [2]; 92.8% in assay [3]; 96% in assay [4]; 107% in assay [5]; 94.6% in assay [6]. The growth in assay [7] was 113%.

Consider `N#Cc1nc(-c2ccccc2)oc1S(=O)(=O)N1CCN(c2ccccc2)CC1`, for which the growth was 91.1% in assay [1]; 90.8% in assay [2]; 86.3% in assay [3]; 64.1% in assay [4]; 44.9% in assay [5]; 102% in assay [6]. In assay [7], the growth was 104%.

Take `CCOC(=O)C1=C(c2ccccc2)N=C2SC=C(c3ccc(Cl)cc3)N2C1c1ccc(Br)cc1` (stereo unspecified): the growth in assay [1] is 52.2%; in assay [2] it was 84.3%; in assay [3], 94.3%; in assay [4] it was 78.9%; in assay [5], 64.9%; in assay [6], 90.5%.

Consider `COc1ccc2[nH]c(C(=O)N3CCN(C(=O)OCc4ccc5c(Cl)cc(Cl)c(O)c5n4)CC3)cc2c1`, for which the growth in assay [1] was -57.5% (active); in assay [2], -69.3% (active); in assay [3], -91% (active); in assay [4], -81.9% (active); in assay [5], -92.2% (active); in assay [6], -86.7% (active).

For the molecule `CC1(C)CC(=O)C2=C(C1)N(c1ccc(OC(F)(F)F)cc1)C(N)=C(C#N)C2c1ccc(Br)cc1F` (stereo unspecified), the growth in assay [1] is 78.9%; in assay [2], 69.1%; in assay [3] it was 93.1%; in assay [4], 69.9%; in assay [5], 46.7%; in assay [6], 88.4%. In addition, the growth in assay [7] is 89.5%.

For the molecule `CS(=O)(=O)Nc1cncc(-c2ccc3ncnc(Nc4cncc(Cl)c4)c3c2)c1`, the growth in assay [1] was 2.52% (active); in assay [2], 72.6%; in assay [3] it was 103%; in assay [4], 107%; in assay [5], 91.3%; in assay [6], 95%. Moreover, the growth in assay [7] is 84.7%.

As for `CC(=O)N1N=C(c2ccc(Nc3nc(Nc4ccccc4)nc(Nc4ccccc4)n3)cc2)CC1c1ccccc1` (stereo unspecified), the growth was 46.5% in assay [1]; 87.2% in assay [2]; 101% in assay [3]; 99% in assay [4]; 77.1% in assay [5]; 99.2% in assay [6]. Moreover, in assay [7], the growth is 89.6%.

Regarding `CSc1nc2ccccc2cc1/C=[N+](\[O-])c1ccccc1`, the growth in assay [1] was 61.6%; in assay [2], 66.1%; in assay [3], 45.9%; in assay [4], 28.9%; in assay [5] it was 10.4%; in assay [6], 110%. Also, in assay [7], the growth is 100%.

In the case of `COCCOc1cc2ncnc(N3CCN(c4cc(S(C)(=O)=O)c(C)cc4Cl)CC3)c2cc1OCCOC`, the growth in assay [1] is 69.6%; in assay [2], 91.4%; in assay [3], 105%; in assay [4], 110%; in assay [8], 91.9%; in assay [5], 103%. Also, the growth in assay [7] was 93.2%.

For `CCOC(=O)C#Cc1c(C(=O)OCC)nnn1Cc1ccc([N+](=O)[O-])cc1`, the growth was 23.8% in assay [1]; 80.2% in assay [2]; 75.2% in assay [3]; -40.5% (active) in assay [4]; 43.4% in assay [5]; 81.1% in assay [6]. Besides, in assay [7], the growth is 92%.

Turning to `COc1ccccc1N1CCCCC1`, the growth was 99.1% in assay [1]; 96% in assay [2]; 112% in assay [3]; 99.9% in assay [4]; 102% in assay [5]; 110% in assay [6]. Also, the growth in assay [7] was 107%.

As to `O=C1C(Cl)=C(Nc2ccc(S(=O)(=O)N3CCOCC3)cc2)C(=O)c2ccccc21`, the growth in assay [1] is 69.8%; in assay [2] it was 45.9%; in assay [3], 88.1%; in assay [4], 32.5%; in assay [5], 4.7% (active); in assay [6], 106%. In addition, in assay [7], the growth was 64.5%.

Consider `NS(=O)(=O)c1ccccc1NC(=O)Nc1nc2ccccc2s1`, for which the growth in assay [1] was 87.3%; in assay [2], 98.2%; in assay [3] it was 103%; in assay [4], 101%; in assay [5] it was 98.8%; in assay [6], 95.8%. Further, in assay [7], the growth was 104%.

On to `CCCCCC(/C=N\NC(=S)N/N=C/C(=C/c1ccccc1)CCCCC)=C\c1ccccc1`, for which the growth in assay [1] was 83.9%; in assay [2], 83.4%; in assay [3] it was 81.6%; in assay [4] it was 81.2%; in assay [5] it was 53.3%; in assay [6] it was 64.6%. For the same molecule, in assay [7], the growth was 66.7%.

`O=C(O)CCN1C(=O)/C(=C/C(Cl)=C/c2ccccc2)SC1=S`: the growth in assay [1] is 28.8%; in assay [2] it was 16.9%; in assay [3], -63.4% (active); in assay [4], 7.78% (active); in assay [5], -19% (active); in assay [6], 4.75% (active). Further, in assay [7], the growth is 15.3%.

As to `COc1cc2c(c(OC)c1OC)CCC(c1cccc(NC(=O)c3ccc(Br)cc3)c1)O2` (stereo unspecified), the growth in assay [1] was 40.4%; in assay [2], 87.5%; in assay [3] it was 69.1%; in assay [4] it was 91.5%; in assay [5] it was 71.9%; in assay [6], 102%. Further, the growth in assay [7] is 91.1%.

As for `O=C(Nc1nc2ccc(C(=O)N3CCN(/C=C/c4ccccc4)CC3)cc2s1)c1ccc(NCCc2ccccc2)c([N+](=O)[O-])c1`, the growth in assay [1] is 43.2%; in assay [2], 71.9%; in assay [3], 55.8%; in assay [4] it was 4.25% (active); in assay [5], 11.2%; in assay [6] it was 76.9%. In assay [7], the growth was 53.5%.

As to `COc1ccc(NC2=C(I)C(=O)c3ncccc3C2=O)cc1`, the growth in assay [1] was -32.7% (active); in assay [2], -6.34% (active); in assay [3] it was -88.9% (active); in assay [4], -60.6% (active); in assay [5] it was 2.09% (active); in assay [6], 47.6%. Besides, the growth in assay [7] was 15.3%.

Turning to `Oc1c(Br)cc(Br)c2ccc(Cn3cc(-c4ccc(C(F)(F)F)cc4)nn3)nc12`, the growth in assay [1] is 46.2%; in assay [2], 72.6%; in assay [3], 48.2%; in assay [4], -16.3% (active); in assay [5] it was -0.0235% (active); in assay [6] it was 117%. The growth in assay [7] was 104%.

As for `CC(C)(Sc1cc(C(C)(C)C)c(OC(=O)CCCC(=O)O)c(C(C)(C)C)c1)Sc1cc(C(C)(C)C)c(OC(=O)CCCC(=O)O)c(C(C)(C)C)c1`, the growth is 49.5% in assay [1]; 39.8% in assay [2]; 27.8% in assay [3]; 41.4% in assay [4]; 30% in assay [8]; 15.9% in assay [5]. In addition, the growth in assay [7] was 10.9%.

Consider `CCCCNCCCCCNc1cc(OC)cc2cccnc12`, for which the growth in assay [1] was 79.4%; in assay [2] it was 91%; in assay [3], 102%; in assay [4], 100%; in assay [5], 85.9%; in assay [6], 95.4%. For the same molecule, the growth in assay [7] was 114%.

On to `c1cnc2c(-c3nc4ccc5[nH]ncc5c4c4c3CCCC4)c[nH]c2c1`, for which the growth in assay [1] was 38.1%; in assay [2], 72.5%; in assay [3], 51.9%; in assay [4] it was 18.9%; in assay [5], 0.564% (active); in assay [7] it was 26.9%.

As to `Cc1ccc(C)n1-c1ccccc1-n1c(C)ccc1C`, the growth in assay [1] is 91.2%; in assay [2], 104%; in assay [3], 94.1%; in assay [4], 139%; in assay [8] it was 101%; in assay [5], 104%. For the same molecule, the growth in assay [7] is 117%.
